Assay results taken from PubChem BioAssay (EPA / NIEHS).
Activity calls are given as the source filed them. The calls were made as follows: active = hit-call score of the fitted dose curve at least 0.9, where 1 is the maximum; inactive = score below 0.9.

Assay: BSK_LPS_SRB: Viability Assessment in the BioMAP Diversity Plus: LPS Assay (AID 2283079);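 also: measured one day after compound addition; fitted in both directions against DMSO so loss or gain of signal counts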
Conditions: primary human HUVEC with PBMC
Description: BSK_LPS is a cell-based, multiplexed-readout assay that uses umbilical vein endothelium and peripheral blood mononuclear cells, a human vascular primary cell co-culture, with measurements taken at 24 hours after chemical dosing in a 96-well plate.BSK_LPS_SRB is an assay component measured in the BSK_LPS assay. It measures 0.1% sulforhodamine related to cell death using Sulforhodamine staining technology.Data from the assay component BSK_LPS_SRB was analyzed into 1 assay endpoint. This assay endpoint, BSK_LPS_SRB, was analyzed with bidirectional fitting relative to DMSO as the negative control and baseline of activity. Using a type of viability reporter, gain or loss-of-signal activity can be used to understand changes in the signaling. Furthermore, this assay endpoint can be referred to as a primary readout, because this assay has produced multiple assay endpoints where this one serves a signaling function. To generalize the intended target to other relatable targets, this assay endpoint is annotated to the cell morphology intended target family, where the subfamily is cell conformation.
The levels of cell surface (or secreted, indicated by the prefix "s") biomarker endpoints were measured by ELISA. Overt cytotoxicity to cells in confluent adherent cultures (all systems other than the BT system) was assessed by measuring total protein levels using sulforhodamine B (SRB) staining in parallel cultures at the time of biomarker measurements, indicated as SRB endpoints. For proliferation assays for adherent cell types, individual cell types are cultured at sub-confluence and relative cell numbers quantified by SRB staining at time points optimized for each system (48 h: 3C and CASM3C systems; 72 h: BT and HDF3CGF systems; 96 h: SAg system). SRB was performed by staining cells with 0.1% SRB after fixation with 10% TCA and reading wells at 560 nm.Viability and proliferation of PBMC (T cells) was quantified by Alamar Blue reduction for the SAg and BT systems. For PBMC viability (referred to as PBMC Cytotoxicity within the assay endpoint names), cells were plated (75,000/well in a 96-well plate) and then chemical samples added for 1 h before addition of activators, SEB and TSST-1 (20 ng/mL final concentration each). Cells were incubated for 90 h. Then, Alamar Blue (20 uL/well) (Invitrogen, Cat DAL1100) was added for 6 h, and the plates were read with a fluorescence microplate reader at 546/580 nm (excitation/emission). For PBMC proliferation, cells were plated and activated as above but incubated for only 16 h prior to addition of Alamar Blue. Plates were read after 6 h.

SMILES | AC50 | outcome
Cc1ccc(O)c(C(C)(C)C)c1 | 31 µM (active) | 
CC(=O)Nc1ccccc1O |  | inactive
N#Cc1ccc(CC(=NNC(=O)Nc2ccc(OC(F)(F)F)cc2)c2cccc(C(F)(F)F)c2)cc1 |  | inactive
CCCCC(CC)COC(=O)/C=C\C(=O)OCC(CC)CCCC (stereo not given) |  | inactive
CC(=O)OCCC(C)CC(C)(C)C (stereo not given) |  | inactive
O=C1CCCCCCCCCCCCCCO1 |  | inactive
COC(=O)c1ccc(C)cc1 |  | inactive
CC(=O)[C@H]1CC[C@H]2[C@@H]3CC=C4C[C@@H](O)CC[C@]4(C)[C@H]3CC[C@]12C |  | inactive
C=C(C)C(=O)O[C@H]1C[C@@H]2CC[C@@]1(C)C2(C)C | 30.4 µM (active) | 
CC1COc2ccccc2N1C(=O)C(Cl)Cl (stereo not given) | 7.42 µM (active) | 
O=[N+]([O-])c1cc(C(F)(F)F)ccc1Cl |  | inactive
CN(CCOc1ccc(CC2SC(=O)NC2=O)cc1)c1ccccn1 (stereo not given) |  | inactive
O=P(c1ccccc1)(c1ccccc1)c1ccccc1 |  | inactive
Nc1cc([N+](=O)[O-])ccc1O |  | inactive
NCCNCCN |  | inactive
CCC(=O)OCc1ccccc1 |  | inactive
CNC[C@H](O)c1cccc(O)c1 |  | inactive
CCCCCCCCCCCCCCCCCC(=O)OCC(CC)CCCC (stereo not given) |  | inactive
CCCCCCCCC=O |  | inactive
CC(=O)/C=C/C1=C(C)CCCC1(C)C |  | inactive

SMILES | AC50 | outcome
Nc1cc([N+](=O)[O-])ccc1Cl |  | inactive
CC[Si](OC(C)=O)(OC(C)=O)OC(C)=O |  | inactive
O=C(O)c1cn(C2CC2)c2cc(N3CCNCC3)c(F)cc2c1=O |  | inactive
COc1cc(C=O)ccc1OC(=O)C(C)C |  | inactive
CCCCC(CC)COCCC#N (stereo not given) |  | inactive
CCCCC/C=C/C=C/C=O | 29.7 µM (active) | 
O=C(O)c1ccc([N+](=O)[O-])cc1 |  | inactive
OC[C@H]1O[C@H](O[C@]2(CCl)O[C@H](CCl)[C@@H](O)[C@@H]2O)[C@H](O)[C@@H](O)[C@H]1Cl |  | inactive
CC(C)(COC(=O)c1ccccc1)COC(=O)c1ccccc1 | 31.3 µM (active) | 
O=C(O)C[C@H](O)C[C@H](O)/C=C/c1c(C2CC2)nc2ccccc2c1-c1ccc(F)cc1 | 0.256 µM (active) | 
CCn1c2ccccc2c2cc(N)ccc21 |  | inactive
Cc1cc(C2(c3cc(C)c(O)cc3C)OS(=O)(=O)c3ccccc32)c(C)cc1O |  | inactive
CC1CCC(C(C)CS)CC1S (stereo not given) | 29.4 µM (active) | 
CC(C)c1ccc(C(C)C)cc1 |  | inactive
CC(=O)O[C@]1(C(C)=O)CC[C@H]2[C@@H]3C[C@H](C)C4=CC(=O)CC[C@]4(C)[C@H]3CC[C@@]21C |  | inactive
CCc1c(C)cc(N)c(CC)c1N |  | inactive
C#C[C@]1(O)CC[C@H]2[C@@H]3CCC4=Cc5oncc5C[C@]4(C)[C@H]3CC[C@@]21C | 6.65 µM (active) | 
O=C=NC1CCC(CC2CCC(N=C=O)CC2)CC1 (stereo not given) |  | inactive
O=C1OC2(c3cc(Br)c(O)c(Br)c3Oc3c2cc(Br)c(O)c3Br)c2c(Cl)c(Cl)c(Cl)c(Cl)c21 | 3.6 µM (active) | 
O=C(O)c1cn(-c2ccc(F)cc2)c2cc(N3CCNCC3)c(F)cc2c1=O |  | inactive
